S2 tox – Viability Counterscreen for Primary qHTS for Inhibitors of ATXN expression. S2 cells (HEK-293 line with an ATXN2-luciferase reporter) viability, CellTiter-Fluor protease fluorescence, 24 h. Potency, µM (series often up to 56.7 µM), hits mostly cytotoxic. 400,000 tested, 0.49% active; note: nearly all actives have a fitted effect of over 40% in size
ATXN2 expr inh – Primary qHTS for Inhibitors of ATXN expression; 360,000 tested, 0.72% active; Potency, µM (top dose mostly 57 µM), inactives show top-dose activity change, negative = inhibition, most hits filed as inhibitors; AID 1745845, 2022; HEK-293 ATXN2-luciferase reporter, luminescence, 24 h; note: % is set by controls: 0 for no effect and ±100 for the full control effect; nearly all actives have a fitted effect of over 55% in size
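qHTS (up to 57 uM final) was run with 24 h compound exposure of reporter cells at 37 °C. Each well was multiplexed: SteadyGlo luminescence measured ATXN2-luciferase expression after a fluorogenic Gly-Phe-AFC viability readout (25 uM final).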
12-LOX inh – Primary qHTS assay for inhibitors of human arachidonate 12S-lipoxygenase (ALOX12): Round 2 | Polyunsaturated fatty acid lipoxygenase ALOX12 (Homo sapiens), P18054 | purified 12hLO, xylenol orange hydroperoxide absorbance | Potency, µM (doses to about 108 µM), for the others: at the top dose activity change, negative = inhibition, most hits filed as inhibitors | 580,000 tested, 1.1% active | AID 1671190, 2021; note: % is set by controls: 0 for no effect and ±100 for the full control effect
Target sequence (P18054 whole entry, looked up): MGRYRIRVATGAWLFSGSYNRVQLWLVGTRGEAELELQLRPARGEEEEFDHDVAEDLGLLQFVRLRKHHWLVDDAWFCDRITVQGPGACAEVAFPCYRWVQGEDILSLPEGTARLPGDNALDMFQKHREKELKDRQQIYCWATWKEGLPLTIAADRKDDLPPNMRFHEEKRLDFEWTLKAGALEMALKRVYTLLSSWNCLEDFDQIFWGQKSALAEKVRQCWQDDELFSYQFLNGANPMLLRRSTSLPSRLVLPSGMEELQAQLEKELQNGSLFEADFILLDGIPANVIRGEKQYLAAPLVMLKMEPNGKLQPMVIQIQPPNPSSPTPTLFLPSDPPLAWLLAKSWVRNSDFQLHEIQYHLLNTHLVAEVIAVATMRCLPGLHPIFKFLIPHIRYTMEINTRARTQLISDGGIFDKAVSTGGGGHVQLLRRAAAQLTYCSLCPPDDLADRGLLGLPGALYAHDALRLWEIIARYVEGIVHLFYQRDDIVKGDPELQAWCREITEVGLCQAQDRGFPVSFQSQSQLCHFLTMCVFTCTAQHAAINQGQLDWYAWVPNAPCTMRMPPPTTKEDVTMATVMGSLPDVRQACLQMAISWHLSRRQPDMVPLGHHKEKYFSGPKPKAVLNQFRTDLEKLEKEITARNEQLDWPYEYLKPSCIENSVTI
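Hydroperoxide product was detected by ferrous iron/xylenol orange as the 573 to 405 nm absorbance ratio. Arachidonic acid at 40 uM (final) was turned over for 30 min at room temperature by 150 nM human 12hLO, pH 7.0 Hepes buffer, after 15 min compound preincubation.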
HepG2 tox – qHTS for Inhibitors of TGF-b: Cytotox Counterscreen | HepG2 CAGA-GFP viability, ATP luminescence, 18 h | Potency, µM (series often up to 46.1 µM), for inactives: at the top dose activity change, negative = cytotoxicity, most hits filed as cytotoxic | 410,000 tested, 0.76% active | AID 588856, 2011
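HepG2 CAGA-GFP cells (1000/well, DMEM with 1% FBS) received compound, then TGF-beta at 500 pg/mL final, and were incubated 18 hours at 37 degrees C. Viability was read by CellTiter-Glo luminescence. Media-only wells were set as complete cell-killing and DMSO as no toxicity.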
TGFb inhibitor – qHTS for Inhibitors of TGF-b | HepG2 CAGA-GFP TGF-b/SMAD3 reporter, GFP fluorescence, 18 h; TGF-beta stimulated, 500 pg/mL final | Potency, µM (doses to about 46.1 µM), without a hit: at the top dose activity, negative = inhibition, hits mostly inhibitors | 410,000 tested, 1.2% active | AID 588855, 2011; note: % is set by controls: 0 for no effect and ±100 for the full control effect; nearly all actives have a fitted effect of over 65% in size
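HEPG2 CAGA-GFP, 1000 cells/well; 2 h settle, 37 C; cpd via pin tool; TGF-b 500 pg/mL final; 18 h, 37 C; GFP imaging ex488/em500-530; %Activity normalised to -TGF-b and +DMSO controls; CRC fit, curve class.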
* marks the source's active call; other numbers are inactive results; i = inactive; ? = inconclusive; . = not tested or not shown; [ ] = another dose, or the depositor's remark. This is a sample that favours compounds with a hit; in the whole collection about 2.7% have one here. Calls come from the whole dose curve; as a rule, active = well fitted curve in the direction sought with a large enough effect; inconclusive = small, poorly fitted or top-dose-only effect, or another doubt; inactive = no such curve, though single readings can be large; an effect the other way counts as inactive or inconclusive. Potency is the fitted concentration of half-maximal effect.

SMILES | S2 tox | ATXN2 expr inh | 12-LOX inh | HepG2 tox | TGFb inhibitor
CC(C)(C)Cc1nnc(NC(=O)Cc2cccs2)s1 | i | 6.2% | 44.7µM* | -43.6% | 0.1%
CCCNC(=O)NC(=O)CSc1nc2ccccc2c(=O)n1CC1CCCO1 (centres undefined) | . | . | 3.0% | . | .
C[C@H]1CN([C@@H](C)CO)S(=O)(=O)c2ccc(Br)cc2O[C@H]1CN(C)Cc1ccccc1F | ? | ? | -27.1% | -59.8% | 15.8µM*
CC1=C[C@@H](CNCc2cccnc2)[C@H](C(C)C)C[C@H]1Cc1nnc(-c2ccc([N+](=O)[O-])cc2)o1 | . | . | 16.8% | . | .
CCOc1ccc(-c2nc(SCC(=O)Nc3ccc4c(c3)OCO4)c(-c3ccc(F)cc3)[nH]2)cc1 | i | 3.5% | 1.5% | -28.3% | -12.6%
COC(=O)CC(NC(=O)c1cccc(CS(C)(=O)=O)c1)c1ccccc1 (centres undefined) | . | . | 35.6% | . | .
Cc1ccsc1CN(C)c1ncnc2ccc(-c3ccoc3)cc12 | i | -14.7% | ? | -42.8% | 11.2µM*
CCc1ccc(CN(C)C(=O)CN2CCN(c3ccc([N+](=O)[O-])c4cnccc34)CC2)cc1 | . | . | -27.9% | . | .
CCCCN1C[C@H](Cc2ccccc2)[C@@H](CC(=O)NCc2ccc(OC)cc2)C1=O | i | -16.6% | -2.7% | -16.5% | ?
O=C(Nc1ccccc1F)c1ccc2c(Cl)c3c(nc2c1)CCC3 | i | -67.8% | -26.2% | 10µM* | ?
COC(=O)c1[nH]c2cc(OC)ccc2c1NC(=O)CN1CCCC(C)(C)C1 | . | . | -17.4% | . | .
Cc1ccc(-c2nc(Cn3nnc(-c4ccccc4)n3)co2)c(C)c1 | . | . | 3.8% | . | .
COc1ccc(Cc2c(-c3cccc(Cl)c3)nc3c(C)cc(Br)cn23)c(C)c1 | ? | -32.0% | 7.94µM* | -30.8% | ?
Cc1cccc(OCc2n[nH]c(=S)n2Cc2ccccc2)c1 | i | . | ? | -15.2% | -16.5%
Cc1cccnc1C(c1ccc(F)cc1)N(C)C(=O)C1CCN(CCOc2ccc(Cl)cc2Cl)CC1 (centres undefined) | 28.2µM* | 31.6µM* | ? | -100.2% | ?
O=[N+]([O-])c1ccc(COc2ccc(-c3[nH]ncc3-c3ccc(Cl)cc3)c(O)c2)cc1 | ? | ? | -22.9% | -86.8% | ?
CC(C)(C)c1ccc(C(=O)CC(Sc2ccc(Cl)cc2)C(=O)O)cc1 (centres undefined) | . | ? | ? | 15.8µM* | ?
O=S(=O)(c1ccc(SCc2cc(Cl)c3c(c2)OCCCO3)nc1)N1CCOCC1 | . | . | 10.2% | . | .
O=C(c1ccc(COc2ccc(Cl)cc2)o1)N1N=C(C(F)F)CC1(O)C(F)F (centres undefined) | i | -12.7% | -27.8% | -84.6% | 22.4µM*
COc1ccc(NC(=O)C(C)SCc2ccccc2)cc1OC (centres undefined) | i | 2.4% | -10.8% | 6.8% | 0.5%
O=C(NNc1ccc([N+](=O)[O-])cc1)c1ccccc1Cl | i | . | -8.0% | -3.7% | -7.4%
COc1ccc(C2CC(=O)Oc3c(C(CCN4CCCCC4)c4ccc(N(C)C)cc4)c(OC)cc(OC)c32)cc1 (centres undefined) | 8.91µM* | -22.2% | -4.3% | 6.5% | -11.6%
CNC(=O)CN(C)c1nc(C(F)(F)F)nc2ccccc12 | . | . | 26.8% | . | .
OCCCc1nc2ccc(Br)cc2[nH]1 | . | . | 0.7% | . | .
CCN(CC)c1ccc(/C=N/NC(=O)c2ccc3nc[nH]c3c2)c(O)c1 | i | 2.82µM* | . | 3.2% | -1.9%
SMILES | S2 tox | ATXN2 expr inh | 12-LOX inh | HepG2 tox | TGFb inhibitor
CCC1=NN(C(=O)CSCc2ccccc2Cl)C(O)(C(F)(F)F)C1 (centres undefined) | . | . | 12.9% | . | .
CCOc1ccc(C(=O)C(CCC(CN(C)C)C(=O)c2ccc(OCC)cc2)CN(C)C)cc1 (centres undefined) | 3.16µM* | 5.62µM* | -12.5% | 2.82µM* | 5.01µM*
CCCCCN=Cc1c(C)[nH]n(-c2nc3ccccc3s2)c1=O | i | 12.6µM* | -15.1% | 1.41µM* | -15.2%
CC(C)C(=O)NCCNC(=O)c1ccc2ccccc2n1 | . | . | -8.5% | . | .
Cc1ccc(S(=O)(=O)N(CC(=O)NCCSCc2ccco2)c2cc(C)ccc2C)cc1 | i | -6.2% | 39.8µM* | -17.6% | 2.7%
OC1c2cc(Br)ccc2N=C2CCCN21 (centres undefined) | 15.8µM* | . | -1.2% | -103.6% | ?
C=C1C(=O)[C@]23C[C@H]1CCC2[C@]1(C)C(=O)CC[C@@](C)(C(=O)O)C1C[C@@H]3O (some centres undefined) | 12.6µM* | 8.91µM* | ? | -86.9% | ?
O=C(Nc1ccccc1O)c1cc(S(=O)(=O)N2CCCC2)ccc1Cl | i | -11.1% | ? | -29.5% | ?
COc1cc(/C=C/C(=O)c2ccc3c(c2)OCCO3)cc(OC)c1OC | ? | ? | 0.7% | -28.7% | ?
CC(C)C(=O)Nc1cccc(NC(=O)Nc2ccc(Cl)cc2)c1 | . | . | 38.6% | . | .
Cc1ccc(C(C)(C)C)cc1S(=O)(=O)N1CC(=O)Nc2ccccc21 | . | -32.1% | ? | 3.1% | -7.6%
O=S(=O)(NCC(Nc1ccc(Cl)cc1)c1ccccc1)c1ccc(Cl)cc1 (centres undefined) | i | ? | -5.8% | -65.6% | 12.6µM*
CC1=C(C(=O)Nc2ccccc2)C(c2ccc(C)cc2)N=C(Nc2nc3ccccc3o2)N1 (centres undefined) | ? | ? | ? | 11.2µM* | ?
O=C(CCc1cccnc1)NCCC12CC3CC(CC(C3)C1)C2 | . | . | 38.8% | . | .
COc1ccc([C@H]2C[C@H](n3cc(-c4ccc(F)cc4)nn3)[C@@H](O)CN2Cc2cccs2)cc1 | i | -14.3% | -3.0% | -25.7% | -0.8%
COc1cccc(CNc2nc3cc(C(C)=C(C)C)sc3c(=O)n2C)c1 | i | -8.4% | 10µM* | -19.0% | ?
COCCn1cnc2c1c(=O)n(Cc1ccc(C(N)=O)cc1)c(=O)n2CC(C)C | . | . | 2.7% | . | .
Cc1cc([N+](=O)[O-])ccc1NCc1ccc2ccccc2c1 | i | 5.0% | 7.9% | -7.3% | 20µM*
O=C(Cc1cccs1)Nc1nnc(Cc2ccccc2)s1 | ? | 5.6% | 44.7µM* | 2.6% | 0.0%
CC(Sc1ccc(Cl)cc1)C(=O)N1CCN(c2nccs2)CC1 (centres undefined) | . | . | 4.8% | . | .
CCC/C=C/c1ccc(CN2C(CC(C)C)C(=O)N(Cc3cn(CCC4OCCO4)nn3)CCS2(=O)=O)cc1 (centres undefined) | . | ? | ? | -81.4% | ?
Cc1cc(C(=O)N2C[C@@H](CO)[C@H](c3ccncc3)C2)on1 | . | . | 24.2% | . | .
O=C(Nc1nc2ccccc2n1CCN1CCOCC1)c1cccc([N+](=O)[O-])c1 | . | 21.7µM* | 9.9%[57.4 µM] | . | .

Assay outcomes as filed in PubChem BioAssay.
